Compounds with a hit are over-represented: about 3.3% of the library has one in this group of screens.
esBAF inh = blocks esBAF chromatin remodeling in mouse ES cells; Bmi1-luciferase knock-in reporter, 24 h; 100% = twice the neutral-well signal; reporter increase, % at 12.5 µM; 2% of 350,000 active; in the data active means activation above about 40%; inconclusive means no clear call, values can overlap the other calls;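 further: a rise in the Bmi1 reporter signal indicates esBAF inhibition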
C2C12 statin = suppressors of simvastatin-induced myotoxicity in C2C12 myotubes; ATP luminescence, 48 h; scaled: DMSO 0, geranylgeraniol control 100; rescue of ATP level, % at 7.49 µM; 0.78% of 330,000 active;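 active means mean ATP rescue above about 67%, or every replicate alone reaching that limit, limit read from the data, passing the limit was not always enough; inconclusive means no clear call, values can overlap the other calls; inactive means mean under the limit and some replicate under it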;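 further: myotubes were challenged with 10 µM simvastatin during compound exposure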
MITF TRPM1 HTS = activators of MITF-driven TRPM1 promoter activity in SK-MEL-5 cells; SK-MEL-5 TRPM1-promoter luciferase, 24 h; % of positive control, neutral wells = 0; activation, % at 12.5 µM; 0.75% of 300,000 active; AID 588334;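 active means mean activation of at least 80% with every replicate also reaching 80%; inconclusive means mean reaches 80% but some replicate falls short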
Wnt act = activators of Wnt/beta-catenin signaling | Wnt/beta-catenin reporter cell assay, activator, plate reader | activation, % at 9.35 µM | 1.2% of 300,000 active; in the data active means activation above about 30%, passing the limit was not always enough; inconclusive means no clear call, values can overlap the other calls
FXN GAA850 act = increases GAA850 frataxin promoter reporter activity; HEK293 lucGAA850 FXN promoter luciferase reporter, 24 h; percent of 10 µM SAHA response; 0.56% of 360,000 active; activation, % at 6 µM; AID 540364;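 active means activation above the average of all compounds screened plus 3 SD, cutoff fixed separately per campaign, cut at about 7.5% in these data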
Each line names hits and unclear results; the compound was inactive in the other large screens.

CC(=O)c1sc(NC(=O)c2cc(=O)c3ccccc3o2)nc1C	none
CN(C)/C=C1\N=C(c2cccnc2Oc2ccc(Cl)cc2)OC1=O	C2C12 statin 115
NC(=N\N=Cc1ccccc1)/C(N)=N/N=Cc1ccccc1	esBAF inh 49.7 (no result: MITF TRPM1 HTS)
CC(=O)C1=C(O)C(=O)N(c2ccccn2)C1c1ccc(C)cc1 (stereo not given)	none
CNC[C@H]1Oc2ccc(N)cc2C(=O)N([C@@H](C)CO)C[C@@H]1C	none (no result: MITF TRPM1 HTS, Wnt act, FXN GAA850 act)
O=C(Nc1ccc(N2CCCCC2)c(Cl)c1)c1ccc2c(c1)OCCO2	esBAF inh 52 (no result: C2C12 statin, MITF TRPM1 HTS)
CCC(=O)N(C)C[C@H]1Oc2ncc(-c3ccccc3C)cc2C(=O)N([C@@H](C)CO)C[C@H]1C	none (no result: MITF TRPM1 HTS, Wnt act, FXN GAA850 act)
CCOC(=O)Nc1ccc(C)cc1Br	C2C12 statin 108
C[C@@H]1CN([C@H](C)CO)C(=O)c2c(c3ccccc3n2C)-c2ccccc2CO[C@H]1CN(C)C(=O)Nc1ccc2c(c1)OCO2	esBAF inh 81 (no result: MITF TRPM1 HTS, Wnt act, FXN GAA850 act)
COc1ccc(OC)c(S(=O)(=O)NCCCn2ccnc2)c1	none
COc1ccccc1-c1cc(C(F)(F)F)nc(S(=O)(=O)CCCC(=O)N2CCOCC2)n1	C2C12 statin 90 (no result: MITF TRPM1 HTS)
COc1ccc(S(=O)(=O)NCCc2nnc3ccc(SCC(=O)Nc4cc(C)on4)nn23)cc1	none (no result: esBAF inh, C2C12 statin, Wnt act)
Nc1ccc(N=Nc2ccccc2)c(N)n1	MITF TRPM1 HTS 94.4
Cc1snc(SCC(=O)c2ccc([N+](=O)[O-])cc2)c1C#N	none (no result: esBAF inh, C2C12 statin)
Cc1ccc(-c2noc(-c3ccccc3C(=O)N3CCCC3)n2)cc1	none (no result: Wnt act)
Cc1nn2c(nc(N3CCOCC3)c3ccccc32)c1C=C(C#N)C#N	none
CC(C)NC(=O)N(C)C[C@@H]1Oc2ccc(NS(=O)(=O)c3ccc(Cl)cc3)cc2CC(=O)N([C@@H](C)CO)C[C@H]1C	none (no result: MITF TRPM1 HTS, Wnt act, FXN GAA850 act)
COc1cccc(-c2nc(-c3ccc(Br)o3)no2)c1	Wnt act 45 (no result: esBAF inh, C2C12 statin)
NC(=O)c1c(NC(=O)C2CCCO2)sc2c1CCC2 (stereo not given)	none (no result: Wnt act)
C[C@H](O)C#Cc1ccc2c(c1)O[C@@H](CN(C)C(=O)CC1CC1)[C@H](C)CN([C@H](C)CO)S2(=O)=O	none (no result: MITF TRPM1 HTS, Wnt act, FXN GAA850 act)
CCOc1ccc(NC(=O)c2ccccc2SC)cc1	esBAF inh 46
COc1ccc(-c2cc(C(=O)N3CCCCC3)no2)cc1OC	esBAF inh 58.6
Fc1ccccc1-c1nc(-c2ccc(Cl)cc2)no1	esBAF inh 49 (no result: Wnt act)
O=C(C[C@@H]1C[C@@H]2c3cc(NC(=O)NC4CCCC4)ccc3O[C@@H]2[C@H](CO)O1)NCc1ccncc1	none (no result: MITF TRPM1 HTS, Wnt act, FXN GAA850 act)
C#CCn1c(=NC(=O)c2cccs2)sc2cccc(OC)c21	esBAF inh 54
Nc1nc(=O)n(C2OC(CO)C(O)C2O)cc1F (stereo not given)	none (no result: MITF TRPM1 HTS, FXN GAA850 act)
C/C(=N/NC(=O)c1ccco1)c1ccc(NC(=O)c2ccc(Br)o2)cc1	esBAF inh 47
O=c1oc(-c2ccc([N+](=O)[O-])cc2)nc2ccccc12	none (no result: esBAF inh, C2C12 statin, MITF TRPM1 HTS)
COc1ccc(CNC(=O)/C=C/c2cc3c(cc2Br)OCO3)cc1	C2C12 statin 85.6 (no result: Wnt act)
CCNC(=O)[C@H]1[C@H](CO)[C@H]2Cn3c(ccc(-c4ccc(F)cc4)c3=O)[C@@H]1N2Cc1ccccc1F	none (no result: MITF TRPM1 HTS, Wnt act, FXN GAA850 act)
COc1ccc2nc3oc(C(=O)N4CCN(c5cccc(Cl)c5)CC4)cc3cc2c1	none (no result: Wnt act)
O=C(Nc1ccc(N2CCCC2)c(Cl)c1)c1ccc(Br)o1	esBAF inh 76 (no result: Wnt act)
Fc1ccc(OCc2nc3ccccc3s2)cc1	Wnt act 59.3 (no result: esBAF inh, C2C12 statin)
COc1ccc(OCc2nc3ccccc3[nH]2)cc1	none (no result: Wnt act)
COCC(=O)Nc1ccc2c(c1)C(=O)N(C)[C@H]1CC[C@@H](CC(=O)NCCc3ccncc3)O[C@@H]1CO2	none (no result: MITF TRPM1 HTS, Wnt act, FXN GAA850 act)
CC(=O)c1ccc(S(=O)(=O)N(Cc2cc3cc4c(cc3[nH]c2=O)OCCO4)CC2CCCO2)cc1 (stereo not given)	esBAF inh 46
C[C@@H]1CN([C@H](C)CO)C(=O)c2cc(NC(=O)NC3CCCCC3)ccc2O[C@@H](C)CCCCO[C@@H]1CN(C)C(=O)NC1CCCCC1	none (no result: C2C12 statin, MITF TRPM1 HTS, Wnt act, FXN GAA850 act)
Cc1noc(C)c1NC(=O)N(C)C[C@@H]1OCCCC[C@@H](C)Oc2ccc(NS(=O)(=O)c3cccs3)cc2C(=O)N([C@H](C)CO)C[C@H]1C	none (no result: C2C12 statin, MITF TRPM1 HTS, Wnt act, FXN GAA850 act)
CCC(=O)N(C)C[C@@H]1Oc2cc(C#CCC3CCCC3)ccc2S(=O)(=O)N([C@@H](C)CO)C[C@H]1C	none (no result: MITF TRPM1 HTS, Wnt act, FXN GAA850 act)
Cc1csc2ncc(C(=O)Nc3cccc(C(F)(F)F)c3)c(=O)n12	C2C12 statin 106.8
N=C1C(c2nc3ccccc3s2)=C(O)CN1Cc1ccccc1	esBAF inh 48.2 (no result: Wnt act)
CN(c1nc(-c2ccccc2)cs1)C1CCS(=O)(=O)C1 (stereo not given)	esBAF inh 75
C[C@H](CO)N1C[C@H](C)[C@@H](CN(C)C(=O)c2ccccc2)OCCCC[C@H](C)Oc2ccc(NC(=O)C3CCCCC3)cc2C1=O	none (no result: MITF TRPM1 HTS, Wnt act, FXN GAA850 act)
CN1CCN(S(=O)(=O)c2ccc(Cc3ccc(S(=O)(=O)N4CCN(C)CC4)cc3)cc2)CC1	C2C12 statin 81.8 (no result: Wnt act)
Cc1ccc(S(=O)(=O)Nc2cccc3c2O[C@H](CN(C)S(=O)(=O)c2ccccc2)[C@@H](C)CN([C@H](C)CO)C3=O)cc1	none (no result: MITF TRPM1 HTS, Wnt act, FXN GAA850 act)
Nc1[nH]n(-c2ccccc2)c(=O)c1N=Nc1ccccc1[N+](=O)[O-]	MITF TRPM1 HTS 128.0, Wnt act 60.6 (no result: esBAF inh, C2C12 statin)
COc1ccc(C2C(CC(=O)O)=C(Nc3ccccc3)C(=O)N2c2ccccc2)cc1 (stereo not given)	esBAF inh 54, Wnt act 43
O=[N+]([O-])c1cccc(NC(=S)N2CCc3ccccc3C2)c1	esBAF inh 58
CCC(=O)N/C(N)=N/c1nc(C)c2cc(OC)ccc2n1	esBAF inh 55.2 (no result: Wnt act)
CCCN(C)C[C@H]1Oc2ncc(C#CC3CC3)cc2C(=O)N([C@H](C)CO)C[C@@H]1C	none (no result: MITF TRPM1 HTS, Wnt act, FXN GAA850 act)
COc1ccc(CC(=O)Nc2cc(C)on2)cc1OC	C2C12 statin 111 (no result: Wnt act)
C[C@@H]1CN([C@@H](C)CO)C(=O)c2cc(C#CCN(C)C)cnc2O[C@@H]1CN(C)C(=O)Cc1ccccc1	none (no result: MITF TRPM1 HTS, Wnt act, FXN GAA850 act)
C[C@H]1CN([C@@H](C)CO)S(=O)(=O)c2ccc(-c3ccccc3)cc2O[C@H]1CN(C)C(=O)C1CCCCC1	none (no result: MITF TRPM1 HTS, Wnt act, FXN GAA850 act)
C[C@H]1CN([C@@H](C)CO)C(=O)Cc2cc(NS(=O)(=O)c3ccccc3)ccc2O[C@@H]1CN(C)Cc1ccc(Cl)c(Cl)c1	C2C12 statin 102.7 (no result: MITF TRPM1 HTS, Wnt act, FXN GAA850 act)
C[C@H](CO)N1C[C@H](C)[C@H](CN(C)C(=O)Nc2cccc3ccccc23)OCCCC[C@H](C)Oc2ccc(NS(=O)(=O)c3ccc(Cl)cc3)cc2C1=O	C2C12 statin 135.2 (no result: MITF TRPM1 HTS, Wnt act, FXN GAA850 act)
O=c1cc(CO)oc2ccccc12	none
COCC(=O)Nc1ccc2c(c1)C(=O)N(C)C[C@@H](OC)[C@H](C)CN(C(=O)CC1CC1)[C@@H](C)CO2	none (no result: MITF TRPM1 HTS, Wnt act, FXN GAA850 act)
COc1ccc(C(=O)CC(=O)c2ccccc2)cc1	esBAF inh 70, Wnt act 83 (no result: MITF TRPM1 HTS)
Cc1cc(NC(=S)NC(=O)CC(C)C)ccc1Br	esBAF inh 58
O=[N+]([O-])c1ccc(N/N=C/c2cccnc2)cc1	none
COc1ccc(-c2cc(C(=O)N3CCN(c4ccc(F)cc4)CC3)no2)cc1OC	none

High-throughput results from PubChem.
